In PubChem BioAssay (Tox21):
Records with an inconclusive call do not appear. Entries that show only a call come without a potency. Activity calls are given as the source filed them. Calls come from the whole dose curve; as a rule, active = well fitted cell-killing curve with a large enough effect in the repeat runs; inconclusive = weak or mixed curves, or effect the other way; inactive = flat fitted curve, though single readings scatter.

Assays:
[1] = cAMP Responsive Elements (CRE) small molecule antagonists, cell-based qHTS assay: qHTS cell viability counter screen (AID 2060913); note: nearly all actives have a fitted effect of over 40% in size
How it was run: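 CRE-bla HEK293T cells (2,000/well, 18 h) given compound plus NKH477 0.25 uM final for 3 h at 37C; viability counter-screen by CellTiter-Glo luminescence in same wells after 30 min.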

[2] = cAMP Responsive Elements (CRE) small molecule agonists, cell-based qHTS assay: qHTS cell viability counter screen (AID 2060914);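 note: viability read after 3 h of compound exposure; nearly all actives have a fitted effect of over 50% in size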
How it was run: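 Cytotoxicity counter screen multiplexed with the CRE-bla reporter assay in HEK 293T cells: 3 h compound exposure at 37 °C, followed by CellTiter-Glo luminescence measured in the same wells.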

Row | SMILES | Potency [1] | Potency [2]
1 | CC(=O)c1ccc(C(C)=O)cc1 | inactive | inactive
2 | CCCCCCOC(=O)CCCCCCCC(=O)OCCCCCC | inactive | inactive
3 | O=C1c2ccccc2C(=O)c2c1ccc(O)c2O | inactive | inactive
4 | CS(=O)(=O)c1ccc([C@@H](C[C@H]2CCC(=O)C2)C(=O)Nc2cnccn2)cc1Cl | inactive | inactive
5 | Cc1occc1SSc1ccoc1C | inactive | inactive
6 | CCCCOCCOCCOCCOCCO | inactive | inactive
7 | Cc1ccc(N(CC2=NCCN2)c2cccc(O)c2)cc1 | inactive | inactive
8 | CCOc1nc2cccc(C(=O)O)c2n1Cc1ccc(-c2ccccc2-c2nn[nH]n2)cc1 | inactive | inactive
